The nature of experiment [1]: NS1 protein of Zika virus - qHTS assay to identify small molecule inhibitors in human HEK 293 cells (AID 1347053). Note: series mostly up to about 46 µM; nearly all actives have a fitted effect of over 55% in size. In a few lines: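 Inhibition of NS1 expression was scored in HEK 293 cells given compound 1 h ahead of MR766 virus (MOI = 0.5). Following 24 h at 37 C, two anti-NS1 antibodies generated a TR-FRET signal, scaled between uninfected and infected controls.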
A general note: Quantitative high-throughput screening tests each substance at several concentrations.

The nature of experiment [2]: qHTS of pediatric cancer cell lines to identify multiple opportunities for drug repurposing: Primary screen for TC32 cells (AID 1347089). Note: nearly all actives have a fitted effect of over 60% in size. Summed up:
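Measured quantity: luminescence from CellTiter-Glo, reflecting metabolically active TC32 cells following 48 h of compound. Curves came straight from multi-point titrations, with 8 or 11 points in primary and 11 in confirmatory screening.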

A short description of experiment [3]: qHTS of pediatric cancer cell lines to identify multiple opportunities for drug repurposing: Primary screen for A673 cells (AID 1347092). Note: nearly all actives have a fitted effect of over 45% in size. Note: potency is the fitted concentration of half-maximal effect. In a few lines: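 Cells are plated, rested 5 h, dosed by pintool, incubated 48 h, then lysed with CellTiter-Glo and read by luminescence. DMSO is the neutral control; bortezomib at 2.3 uM final is the positive control.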
The nature of experiment [4]: qHTS of pediatric cancer cell lines to identify multiple opportunities for drug repurposing: Primary screen for SK-N-MC cells (AID 1347093). Note: potency is the fitted concentration of half-maximal effect. In a few lines:
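Metabolically active cells were quantified by ATP-dependent luminescence (CellTiter-Glo, 15 min at room temperature) following 48 h treatment. Cells had been plated at 500-1,000 per well and settled for 5 h beforehand.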

Experiment [5] is described as follows: qHTS of pediatric cancer cell lines to identify multiple opportunities for drug repurposing: Primary screen for BT-37 cells (AID 1347094). Note: series mostly up to about 57 µM. In a few lines: (§1)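 CRCs from 8- or 11-point titrations (lowest final 0.59 nM NPC, 0.78 nM MIPE). Cell viability: CellTiter-Glo after 48 h incubation, 15 min room-temperature development, luminescence imaging.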
The nature of experiment [6]: qHTS of pediatric cancer cell lines to identify multiple opportunities for drug repurposing: Primary screen for NB-EBc1 cells (AID 1347095). Note: potency is the fitted concentration of half-maximal effect. Summed up: as §1
A short description of experiment [7]: qHTS of pediatric cancer cell lines to identify multiple opportunities for drug repurposing: Primary screen for U-2 OS cells (AID 1347096). Note: nearly all actives have a fitted effect of over 50% in size. In a few lines: (§2)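 Viability after 48 h compound treatment at 37C, 500-1,000 cells/well, read as ATP luminescence with CellTiter-Glo. Primary screens used 11-point (MIPE, 0.78 nM-46 µM) or 8-point (NPC, 0.59 nM-46 µM) final concentrations; follow-up screens used 11-point dilutions.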

Experiment [8] is described as follows: qHTS of pediatric cancer cell lines to identify multiple opportunities for drug repurposing: Primary screen for Saos-2 cells (AID 1347097). Note: nearly all actives have a fitted effect of over 40% in size. Note: potency is the fitted concentration of half-maximal effect. In a few lines:
as §1

The nature of experiment [9]: qHTS of pediatric cancer cell lines to identify multiple opportunities for drug repurposing: Primary screen for SK-N-SH cells (AID 1347098). Note: nearly all actives have a fitted effect of over 65% in size. Note: potency is the fitted concentration of half-maximal effect. In a few lines: (§3)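 Cells (500-1,000/well) rested 5 h, then received compounds for 48 h; metabolically active cells were measured by CellTiter-Glo luminescence. Final concentrations spanned up to 46 µM (MIPE, 11-point) or 0.59 nM-46 µM (NPC, 8-point) in primary screens, 11-point in follow-ups.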

The nature of experiment [10]: qHTS of pediatric cancer cell lines to identify multiple opportunities for drug repurposing: Primary screen for NB1643 cells (AID 1347099). Note: nearly all actives have a fitted effect of over 50% in size. Summed up:
as §1

Experiment [11] can be described thus: qHTS of pediatric cancer cell lines to identify multiple opportunities for drug repurposing: Primary screen for LAN-5 cells (AID 1347100). Note: potency is the fitted concentration of half-maximal effect. In a few lines:
as §2

Experiment [12] can be described thus: qHTS of pediatric cancer cell lines to identify multiple opportunities for drug repurposing: Primary screen for BT-12 cells (AID 1347101). Note: nearly all actives have a fitted effect of over 25% in size. Summed up: as §3
A short description of experiment [13]: qHTS of pediatric cancer cell lines to identify multiple opportunities for drug repurposing: Primary screen for Rh18 cells (AID 1347102). Note: nearly all actives have a fitted effect of over 65% in size. In a few lines:
as §2

Experiment [14] is described as follows: qHTS of pediatric cancer cell lines to identify multiple opportunities for drug repurposing: Primary screen for RD cells (AID 1347104). Note: nearly all actives have a fitted effect of over 55% in size. In a few lines:
as §1

A short description of experiment [15]: qHTS of pediatric cancer cell lines to identify multiple opportunities for drug repurposing: Primary screen for DAOY cells (AID 1347090). Note: nearly all actives have a fitted effect of over 55% in size. Note: potency is the fitted concentration of half-maximal effect. In a few lines: (§4)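 Viability measured as metabolically active cells via CellTiter-Glo luminescence following 48 hours of compound exposure, 11-point dilutions in confirmatory testing. 500-1,000 cells/well plated 5 hours before dosing; controls were DMSO and 2.3 µM bortezomib.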

Experiment [16] is described as follows: qHTS of pediatric cancer cell lines to identify multiple opportunities for drug repurposing: Primary screen for SJ-GBM2 cells (AID 1347091). Note: potency is the fitted concentration of half-maximal effect. In a few lines:
as §4

A short description of experiment [17]: qHTS of pediatric cancer cell lines to identify multiple opportunities for drug repurposing: Primary screen for OHS-50 cells (AID 1347103). Note: nearly all actives have a fitted effect of over 40% in size. Note: potency is the fitted concentration of half-maximal effect. In a few lines:
as §3

Results filed as inconclusive are left out. Active and inactive are the calls of the source. Calls come from the whole dose curve; as a rule, active = well fitted curve in the direction sought with a large enough effect; inconclusive = small, poorly fitted or top-dose-only effect, or another doubt; inactive = no such curve, though single readings can be large; an effect the other way counts as inactive or inconclusive.

With `CCCC(=O)O[C@]1(C(=O)CO)CC[C@H]2[C@@H]3CCC4=CC(=O)CC[C@]4(C)[C@H]3[C@@H](O)C[C@@]21C`, the Potency result in experiment [1], in [2], in experiment [3], in [4], in experiment [5] and in [6] was “inactive” throughout. Further, the Potency result in [7], in experiment [8], in experiment [9], in [10], in experiment [11] and in [12] was “inactive” throughout. In addition, the Potency result in experiment [13] and in [14] was “inactive” in each case.
Turning to `NC(=O)CC[C@@H]1NC(=O)[C@H](Cc2ccccc2)NC(=O)[C@H](Cc2ccc(O)cc2)NC(=O)CCSSC[C@@H](C(=O)N2CCC[C@H]2C(=O)N[C@@H](CCCN=C(N)N)C(=O)NCC(N)=O)NC(=O)[C@H](CC(N)=O)NC1=O`, the Potency result in experiment [1], in [15], in experiment [16], in [3], in experiment [4] and in [5] was “inactive” in each case. Moreover, the Potency result in experiment [6], in experiment [7], in experiment [8], in [9], in experiment [10] and in [12] was “inactive” throughout. For the same compound, the Potency result in experiment [13], in [17] and in experiment [14] was “inactive” each time.
`COC(=O)C1=C(C)NC(C)=C(C(=O)O[C@@H]2CCCN(Cc3ccccc3)C2)[C@@H]1c1cccc([N+](=O)[O-])c1`: the Potency entry in experiment [1], in experiment [2], in experiment [15], in experiment [3], in [10] and in experiment [14] was “inactive” in each case. For the same compound, the Potency in experiment [9] was 30.7 µM (active).
On to `c1ccc(-c2ccc(C(c3ccccc3)n3ccnc3)cc2)cc1` (stereo not given), for which the Potency entry in experiment [1], in experiment [2], in [16], in [8] and in [13] was “inactive” throughout.
In the case of `NC(=O)C(=O)N/N=C/c1ccc([N+](=O)[O-])o1`, the Potency result in [1], in experiment [2] and in experiment [16] was “inactive” each time. Also, the Potency in experiment [11] is 29.9 µM (active).
Take `CC(=O)c1ccc2c(c1)N(CCCN1CCC(CCO)CC1)c1ccccc1S2`: the Potency result in experiment [1], in [2], in [15], in experiment [6], in [8] and in experiment [11] was “inactive” each time.
`CCN(CCCc1ccccc1)CCCc1ccccc1`: the Potency entry in experiment [1], in experiment [2], in [15], in experiment [3], in experiment [7] and in experiment [8] was “inactive” throughout. The Potency result in experiment [10] and in experiment [13] was “inactive” each time.
For `O=C(CCN1CCC(c2ccccc2)C1)c1ccc2c(c1)OCCO2` (stereo not given), the Potency result in experiment [1], in experiment [2], in experiment [16], in experiment [5], in experiment [7] and in experiment [13] was “inactive” throughout. Besides, the Potency in [6] and in experiment [8] was 23.7 µM (active) each time.
Take `CCCCOc1ccc(C(=O)CCN2CCCCC2)cc1`: the Potency entry in [1], in [2], in experiment [15] and in experiment [7] was “inactive” in each case. The Potency in experiment [6] was 21.1 µM (active); in experiment [8], 23.7 µM (active).
`CN(C)CCCOc1nn(Cc2ccccc2)c2ccccc12`: the Potency entry in [1], in experiment [2], in experiment [15], in experiment [8], in [10] and in [13] was “inactive” each time. Moreover, in [9], the Potency was 15.4 µM (active).
Consider `CN1CCC(=C2c3ccccc3Sc3ccccc32)CC1`, for which the Potency result in experiment [1], in experiment [2], in [15], in [6], in experiment [7] and in [11] was “inactive” in each case. The values for the Potency in experiment [9] and in [17] were 19.4 µM (active) and 17.4 µM (active), respectively.
Consider `CCOC(=O)[C@H](CCc1ccccc1)N[C@@H](C)C(=O)N1Cc2ccccc2C[C@H]1C(=O)O`, for which the Potency entry in experiment [1], in [2], in experiment [16], in experiment [3], in experiment [5] and in [7] was “inactive” throughout. Further, the Potency entry in experiment [10], in experiment [13], in [17] and in experiment [14] was “inactive” in each case.
`CC(C)(C)CC(C)(C)c1ccc(O)c(Cc2ccc(Cl)cc2Cl)c1`: the Potency entry in experiment [1] and in experiment [2] was “inactive” each time. In addition, the Potency is 21.1 µM (active) in experiment [16]; 13.3 µM (active) in [6]; 16.8 µM (active) in [8]; 21.1 µM (active) in experiment [11]; 24.6 µM (active) in experiment [17].
Take `CCCCOc1cc(C(=O)NCCN(CC)CC)c2ccccc2n1`: the Potency entry in [1], in [2], in experiment [15], in [6], in experiment [7] and in experiment [8] was “inactive” each time. Besides, the Potency entry in [12], in experiment [13] and in experiment [17] was “inactive” in each case.
`Cc1ccccc1C(=O)Nc1ccc(C(=O)N2CCCC(N(C)C)c3ccccc32)cc1` (stereo not given): the Potency entry in experiment [1], in experiment [2] and in experiment [7] was “inactive” throughout. Moreover, the Potency in [16] was 9.44 µM (active); in experiment [3] it was 8.41 µM (active); in experiment [4], 6.68 µM (active); in [6] it was 2.99 µM (active); in [8], 6.68 µM (active); in experiment [11] it was 18.8 µM (active). Moreover, in [17], the Potency is 21.9 µM (active).
As to `CCOC(=O)n1ccn(C)c1=S`, the Potency result in experiment [1], in experiment [2], in experiment [15], in experiment [3], in experiment [5] and in experiment [6] was “inactive” each time. Besides, the Potency result in experiment [7], in experiment [8], in experiment [9], in [11], in experiment [12] and in [13] was “inactive” in each case. The Potency result in experiment [17] and in [14] was “inactive” each time.
For the compound `COc1cc(N)c(Cl)cc1C(=O)NC1CCN(CCCOc2ccc(F)cc2)CC1OC` (stereo not given), the Potency result in experiment [1], in [2], in [15], in experiment [5], in experiment [6] and in experiment [7] was “inactive” each time. Also, the Potency result in experiment [8], in [10] and in [13] was “inactive” in each case. Moreover, in experiment [17], the Potency is 30.9 µM (active).
As to `CCCCCCc1ccc(O)cc1O`, the Potency entry in experiment [1], in experiment [2], in experiment [15], in [4], in experiment [5] and in experiment [7] was “inactive” each time. In addition, the Potency entry in experiment [10], in experiment [11], in experiment [12], in experiment [13] and in experiment [14] was “inactive” throughout.
Consider `CC/C(=C(/CC)c1ccc(O)cc1)c1ccc(O)cc1`, for which the Potency entry in experiment [1], in experiment [2] and in [7] was “inactive” throughout. Further, the Potency in experiment [15] is 21.1 µM (active); in [9] it was 5.45 µM (active); in experiment [17], 15.5 µM (active).
Regarding `O=C1[C@H]2CCCC[C@H]2C(=O)N1CCCCN1CCN(c2nsc3ccccc23)CC1`, the Potency result in experiment [1], in experiment [2], in experiment [15], in experiment [4], in experiment [5] and in [6] was “inactive” each time. For the same compound, the Potency entry in experiment [7], in experiment [9], in experiment [10], in experiment [13] and in experiment [14] was “inactive” in each case.
In the case of `CN(C/C=C/c1ccccc1)Cc1cccc2ccccc12`, the Potency result in experiment [1], in [2], in [7], in [10] and in [13] was “inactive” each time. Further, in [8], the Potency was 23.7 µM (active).
On to `COc1ccc(/C=C/C(=O)c2ccc(OC)cc2OC)cc1`, for which the Potency entry in experiment [1], in experiment [2] and in experiment [7] was “inactive” in each case. Further, the Potency in experiment [8] is 10.6 µM (active); in experiment [9], 19.4 µM (active); in [11] it was 21.1 µM (active).
Regarding `CN(C)CC/C=C1\c2ccccc2Sc2ccc(Cl)cc21`, the Potency result in [1], in [2], in [15], in experiment [7] and in experiment [10] was “inactive” each time. Further, the Potency in experiment [17] is 30.9 µM (active).
Take `Cc1c(C(C)C)c(=O)n(-c2ccccc2)n1C`: the Potency entry in experiment [1], in experiment [15], in experiment [16], in [3], in [4] and in experiment [5] was “inactive” in each case. Further, the Potency result in experiment [6], in [7], in [8], in experiment [9], in experiment [10] and in experiment [11] was “inactive” in each case. Also, the Potency entry in experiment [12], in experiment [13], in experiment [17] and in [14] was “inactive” in each case.

The record behind these values is PubChem BioAssay (NCATS).
